Each structure is given as a SMILES string. The whole screen tested about 68,000 compounds, of which about 2,700 (4%) showed an effect of 50% or more. Many of the other results were omitted from the sample, so strong results are more common in it than they were.

In this experiment the test system is Plasmodium berghei. As to the kind of experiment: Screen against P. berghei liver stage (PbLuc), transformed with Luciferase, at 2uM. Format: functional, HepG2. Conditions: tested at 2 uM.
As for `OC1CCN(c2cnnc3ccccc23)CC1`, the INHIBITION came to -1.81%.
`CCCC(=O)NC1CCCN(Cc2cccs2)C1` (centres undefined): the INHIBITION is recorded as 53.65%.
With `CCN(C)C[C@@H]1CN(Cc2cnc3c(S(C)(=O)=O)cnn3c2)C[C@@H]1CO` the figure was 10.91%.
Turning to `CC(C)=CCC1(C(=O)O)CCCN(CCC(=O)NC2CC2)C1` (centres undefined), the INHIBITION worked out at 9.43%.
With `CC1CN(S(=O)(=O)c2ccc(C(=O)NCC(F)F)cc2)CCCO1` (centres undefined) the figure was 9.21%.
The value for `CCc1noc(C(C)N(C)CC(=O)Nc2ccc(Br)cc2C)n1` (centres undefined) was 53.57%; that for `CCCc1nc(CN(CC)C(=O)c2onc3ccccc23)no1` was -12.7%.
As to `COc1ccccc1C(C)CC(=O)N1CC[C@H](O)C1` (some centres undefined), the INHIBITION is given as -22.65%.
The value for `COc1ccc(N2CCC(N(C)C(=O)Nc3ccncc3)CC2)cc1` was -18.09%; that for `CNc1nc2c(c(C(=O)N3CCCC3)n1)CN(Cc1cc(C)no1)CC2` was 10.63%.
With `Cc1nc(CN2C[C@@H](CN3CCOCC3)[C@@H](CO)C2)c2ccccn12` the figure was 25.81%.
With `CC(C)CNC(=O)c1ccc(NC(=O)NC(C)c2ccccn2)cc1` (centres undefined), the INHIBITION is on record as -17.17%.
With `CN1CCC2(CC1)CN(C(=O)c1cccnc1)Cc1ccccc12`, the INHIBITION was -19.51%.
For the compound `Cc1ccc(N(Cc2ccco2)C(=O)Cc2cc(=O)n(C)[nH]2)cc1`, the INHIBITION is listed as -12.06%.
As to `CN(Cc1ccccc1)C(=O)CN1CCCC(Cn2cncn2)C1` (centres undefined), the INHIBITION is 45.5%.
With `Fc1ccccc1Cn1c(C2CCNCC2)cc2cccnc21` the figure was -23.54%; with `CCc1nnc2n1CCN(C(=O)c1ccc3[nH]cnc3c1)C2`, -17.45%; with `O=C1COC2(COCCN(Cc3cccnc3)C2)CN1c1ccccc1` (centres undefined), -43.73%.
`Cc1cc2c(o1)CC(C)(C)CC2NC(=O)CNC(=O)C1CC1` (centres undefined): the INHIBITION is recorded as -22.24%.
With `Cc1ccc(CN2CCCC3(CCN(Cc4ccoc4)CC3)C2)cc1` the figure was 78.88%; with `O=C(O)c1ccccc1-n1cnc(CN2CCc3ccccc32)c1`, -26.26%; with `CCOCC1c2c(ncn2C)CCN1C(=O)c1cnc(C)cn1` (centres undefined), -6.19%.
The value for `O=C1NC[C@@]2(C(=O)O)CN(Cc3cccc(OC4CCCC4)c3)C[C@@H]12` was 62%; that for `CCc1ccc(CN(C)c2cc(COC)nc3ccnn23)cc1` was 14.96%.
With `COc1ccc(OCc2cc(C(=O)N3C[C@@H](C)O[C@@H](C)C3)n[nH]2)c(Cl)c1` the figure was 21.29%.
With `COc1ccccc1CN1C[C@@H](F)[C@@H](OCc2nc3cnccc3[nH]2)C1`, the INHIBITION was 14.89%.
With `O=C1N(CCCc2ccccc2)CCCC12CCN(C(CO)CO)C2` (centres undefined) the figure was 7.13%.
The value for `COCCn1ccc(=O)c(OCC(=O)Nc2cccc(Cl)c2)c1C` was 6.41%; that for `CC(C)COC(C)C(=O)NCCNS(C)(=O)=O` (centres undefined) was 52.74%.
With `Cc1cc(C(=O)N2C[C@@H]3C(CN(C)CCCn4cccn4)[C@@H]3C2)c(C)o1` (some centres undefined) the figure was -6.53%.
With `CN(C)C(C(=O)NCCn1cccc1)c1cccc(F)c1` (centres undefined), the INHIBITION is recorded as 3.58%.
With `c1ccc(COCC2CN(Cc3ccsc3)Cc3nccn3C2)nc1` (centres undefined) the figure was 59.88%; with `O=C(c1cccnc1)N1CCC(Oc2cccc(C(F)(F)F)c2)CC1`, 45.82%.
The value for `Cc1ccccc1OCC(=O)N1CCN(C2CCOC2=O)CC1` (centres undefined) was -42.29%.
The value for `CCn1c(O)c(C(C)=O)c2cc(C)ccc21` was 30.48%; that for `COc1cc(NC(=O)NCc2ccccn2)cc(OC)c1` was 52.08%.
Regarding `Cc1ccc(C(CNCc2nccn2C)N2CCOCC2)s1` (centres undefined), the INHIBITION is 69.82%.
The value for `CCN1CCC(Cn2ccc3ccc(C(=O)OC)cc3c2=O)C1` (centres undefined) was 39.26%; that for `Cc1ccc(-c2cc(CS(=O)(=O)NC3CCCNC3=O)on2)cc1` (centres undefined) was 42.79%.
With `Cc1noc(CCCC(=O)NC(C)c2cccnc2)n1` (centres undefined) the figure was -19.76%; with `CCc1nc(N2CCCC(O)(CO)CC2)ncc1C` (centres undefined), 32.1%.
The value for `Cc1cc(C(F)(F)F)nc(CCNC(C)Cn2ccnc2)n1` (centres undefined) was -15.14%.
As for `O=C(C1CCCC1)N1CC2(CCN(C3COC3)C2)OCc2ccccc21` (centres undefined), the INHIBITION was 12.39%.
Regarding `COc1ccc(-n2nnnc2C(C)(C)Nc2ccc(C)cc2C)cc1`, the INHIBITION is listed as 57%.
With `O=C(N1CCOCC1)[C@@]12CCO[C@@H]1CCN(CC1CCCC1)C2` the figure was -55.42%.
Take `CN(C)C(=O)CCN1CC(c2ccccc2)(c2ccccc2)CCC1=O`: the INHIBITION came out at 64.08%.
The value for `COc1ccc2c(c1)C1(CCN(Cc3cnn(C)c3)CC1)N(C)CC2` was 21.14%.
The value for `CCN(Cc1cnn(C)c1)C[C@H]1CC[C@@H](Cc2ccc(C)nc2)O1` was 55.84%; that for `Nc1nc(O)cc(N2CCC(c3cc(Cc4ccccc4)n[nH]3)CC2)n1` was 5.41%; that for `CC(C)[C@@H]1CN(C(=O)CCc2ccc(F)cc2)C[C@H]1C(=O)O` was 18.63%.
With `O=C(Nc1nc2c(s1)CN(S(=O)(=O)C1CC1)CC2)Nc1ccccc1F` the figure was 47.9%; with `CN(C)c1ccc(NC(=O)C2CN(Cc3ccccc3)CCO2)cn1` (centres undefined), 12.94%; with `Cc1nc(C)c(CN2CCOC[C@H](Oc3ccccc3)C2)s1`, 64.92%.
Regarding `Cc1ccc2c(c1)c(CNC(=O)C1CCCN(CC(N)=O)C1)nn2C` (centres undefined), the INHIBITION is -1.87%.
With `CCn1c2c(ccc1=O)CC(N)CC2` (centres undefined) the figure was 13.38%; with `CC(C)(NCCOc1ccc(CC#N)cc1)c1nccs1`, 56.89%; with `CCN1Cc2cc(F)ccc2N(C(C)=O)CCC1=O`, -10.65%.
The value for `FC(F)(F)c1n[nH]c2c1CN(Cc1cn3ccccc3n1)CC2` was -7.14%; that for `Cc1cc(C)n(CC2CCCN2C(=O)Cc2c(C)nn(C)c2C)n1` (centres undefined) was -15.05%; that for `O=C(O)CSc1nnc(-c2cn[nH]c2)n1-c1ccccc1C(F)(F)F` was 71.98%.
The value for `Cc1ncc(CNC(=O)CCc2cccs2)c(C2CCCN2C)n1` (centres undefined) was -14.56%.
Take `CC(OCC1CC1)C(=O)N1CCCN(Cc2cnn(C)c2)CC1` (centres undefined): the INHIBITION amounted to 47.12%.
With `COc1ccc(C(C)NCc2ccc(OC)c(OC)c2OC)cc1F` (centres undefined) the figure was -6.67%.
The value for `Cc1cc(CN(C)C(=O)c2ccc(F)c(C(F)(F)F)c2)no1` was 46.52%.
Turning to `Cc1nc(CNCC2CN(C)CCO2)cs1` (centres undefined), the INHIBITION is recorded as -50.23%.
With `Cc1ccc(CS(=O)(=O)CC(=O)NCc2ccccc2F)cc1` the figure was 26.74%; with `CC(=O)NC(Cc1c[nH]c2cc(F)ccc12)C(=O)Nc1nonc1C` (centres undefined), 46.43%; with `CC(C)NC(=O)[C@@]12CCO[C@@H]1CCN(Cc1ccc3c(c1)OCO3)C2`, 50.85%.
The value for `O=C(NC1CCCN(c2ccccc2Cl)C1)c1nc(=O)[nH][nH]1` (centres undefined) was 8.05%; that for `C=C(C)COc1cccc(CN(CC)Cc2noc(C)n2)c1` was 36.28%; that for `Cc1occc1C(=O)N1Cc2nccn2CC(CN2CCOCC2)C1` (centres undefined) was 25.86%.
The value for `CN1CCc2[nH]cnc2C12CCN(Cc1ccc(S(C)(=O)=O)cc1)CC2` was 18.54%.
In the case of `CN(C)CCNC(=O)c1cc(-c2cnc(N(C)C)nc2)cn1CC1CC1`, the INHIBITION came out at 8.88%.
Regarding `CCOC(=O)NC(CNC(=O)c1ccccn1)CC(C)C` (centres undefined), the INHIBITION turned out to be -15.54%.
For `CCn1cc(-c2cc(C(F)F)n3nc(CC(=O)O)nc3n2)cn1`, the INHIBITION is listed as -20.05%.
For the compound `CS(=O)(=O)NCCN1CCCC1c1ccc(Cl)cc1` (centres undefined), the INHIBITION came to 8.42%.
With `CN(C)C(=O)CCCS(=O)(=O)Cc1cc(Cl)c2c(c1)OCO2` the figure was 27.5%.
With `CCNC(=O)NC(C)(C)C(=O)NCCc1csc2ccccc12` the figure was 32.03%; with `CC(C)C(C(=O)N1CCCN(c2cccnn2)CC1)n1cncn1` (centres undefined), -0.6%; with `CN1CCN(C(=O)NCCc2ccc(F)cc2)[C@H]2CS(=O)(=O)C[C@H]21`, 50.59%.
For `CN(CCCNC(=O)c1ccccc1OCC(N)=O)CC(F)(F)F`, the INHIBITION is given as 51.96%.
The value for `COCCc1noc(CN2CCCc3cccc(OC)c32)n1` was -61.35%; that for `COC1(CNC(=O)c2ccc(Cl)c(Cl)c2)CCSC1` (centres undefined) was -26.56%; that for `Cn1cccc1CN1CCC2(CC1)CN(c1ccccc1)C(=O)CO2` was 40.64%.
The value for `CNC(=O)C1(N2CCC[C@H]2C(=O)NC2CCCCC2)CCOCC1` was 20.87%.
With `CS(=O)(=O)NCCCNC(=O)c1cccc(-n2cccc2)c1` the figure was 30.31%; with `COCCN1CCOCC12CCN(c1cnccn1)CC2`, 10.71%.
Take `Cc1cc(NC(=O)c2ccc(CN3CC[C@H](O)C3)cc2)ccc1F`: the INHIBITION is on record as 82.91%.
As to `Cc1csc(C(C)(C)NCCOc2ccc(CC#N)cc2)n1`, the INHIBITION was found to be 30.06%.
With `COc1c(CNC2CCN(C(=O)C(C)C)CC2)c(C(C)C)nn1C` the figure was 11.2%; with `CCCc1nc(C[S+]([O-])Cc2cn3cccc(C)c3n2)no1` (centres undefined), 16.37%.
With `CN(C)C(=O)c1cc2c(s1)CCN(C(=O)CCCN1CCCCC1)C2` the figure was 17.2%; with `Fc1ccc(CN2CCCC3(COCCN(Cc4c[nH]nn4)C3)C2)cc1` (centres undefined), 23.81%.
In the case of `CCc1nccn1-c1cncc(C2CCN(C(=O)COC)CC2)n1`, the INHIBITION amounted to 41.98%.
With `O=C(NCC(F)(F)F)c1ccncc1` the figure was 8.22%.
The value for `COc1ccc(CN2CCO[C@H]3[C@H](Oc4ccccn4)CC[C@@H]32)cc1` was -0.68%; that for `COc1ccc(C)cc1CN(Cc1ncc(C)o1)C1CCN(C)C1` (centres undefined) was -5.79%.
With `CC(C)CNC(=O)c1cn(C(C)C)cc2c(=O)[nH]nc1-2` the figure was 55.52%; with `COc1ccc(C[C@H]2CN(C(=O)c3cscn3)CC[C@@H]2OC)cc1`, -6.39%.
`CCc1n[nH]c(C2CN(CCCS(C)(=O)=O)CCO2)n1` (centres undefined): the INHIBITION was 24.65%.
The value for `CCc1ccc(C(=O)Nc2cccc(CN3CCCC3C(N)=O)c2)cc1` (centres undefined) was 10.61%; that for `O=C(O)[C@H]1OCC(=O)N(Cc2cccc(F)c2)[C@@H]1c1ccc(Cl)cc1` was -4.48%; that for `Cc1nonc1CN(C)c1nc(-c2ccco2)nc2c1CCN(C)CC2` was 38.91%.
With `CN1CC2(CCN(C(=O)c3ccc4c(=O)n(C)cnc4c3)C2)OC1=O` (centres undefined) the figure was 52.03%.

The record behind these values is ChEMBL document CHEMBL4513216, “Probing the Open Global Health Chemical Diversity Library for Multistage-Active Starting Points for Next-Generation Antimalarials” (ACS Infect Dis, 2020).
